Growth data for 40 molecules are collected here from PubChem BioAssay (NCI).

The panel holds about 83,000 compounds, 20% with a hit somewhere; the sample as a whole holds those more often.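 Compound tested at a single concentration for 48 hours in 96-well plates; a percent growth value below 10 was scored as active.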 A number with no mark means an inactive call. The source made the active and inactive calls.

One assay has as its system SW-620 colon. Description: NCI-60 one-dose screen, 48 h (100 = growth as untreated, 0 = no growth, -100 = all killed). As to conditions: 10 µM unless noted.
Consider `COc1cc(Nc2c3ccc(Cl)cc3nc3ccc(OC)cc23)c2ncccc2c1`, for which the growth is 45.7%. As for `N#Cc1c(-c2ccccc2)nc2c(c(-c3ccccc3)nn2-c2ccccc2)c1-c1ccc(N2CCOCC2)cc1`, the growth is 45.6%.

As to `COc1ccc(NC(=O)c2ccc(C(=O)Nc3ccc(OC)cc3OC)cc2)c(OC)c1`, the growth is 97.9%. Same read-out and setting: the same measure for `CCN=C1C=CC(=C(c2ccc(N(C)C)cc2)c2ccc(N(C)C)cc2)c2ccccc21`: -9.44% (active).

Another assay concerns MCF7 breast. The assay is described as above. Particulars: 10 µM unless noted.
Consider `CC(C)(CO)N(CCO)CCO`, for which the growth was 100%.

On to `CCCCCCCCn1ccc2cc(NC(=O)Cn3cc(CN4CCCCCC4)nn3)ccc21`, for which the growth was -23.2% (active). Still for that read-out and setting: the figure for `COc1cc2cc(Oc3ccc(NC(=O)Nc4ccccc4)cc3)c(C)nc2cc1OCCN1CCCCC1` is 31.9%. In the case of `CN1CCN(CCCOC(=O)c2c3c(n4ccccc24)C(=O)c2ncccc2C3=O)CC1`, the growth is -45.9% (active). The same measure, in the same setting: the figure for `Cc1ccc2[nH]c(-c3ccc(S(C)(=O)=O)cc3)c(/C=N/N=C(N)N)c2c1` is 64.6%. Same read-out and setting: the figure for `COc1ccc(C/C(C)=C(\c2ccc(O)cc2)c2ccc(OCCN3CCCC3)cc2)cc1` is 63.3%; for `CC1(C)C2CC=C(/C=N/NC(=O)C3CCC(=O)N3)C1C2` (centres undefined) it is 99.1%; for `COc1ccc2cc(-c3ccc(-c4ccc(C(=N)N)s4)s3)ccc2c1` it is -60.9% (active). For `Cc1nc2sc(C(=O)Nc3ccccc3)c(N)c2cc1C(=O)/C=C/c1ccccc1`, the growth was 3.7% (active). The same measure, in the same setting: the figure for `O=C1/C(=C/c2ccc(C(F)(F)F)cc2)COc2ccc(O)cc21` is 6.03% (active). Still for that read-out and setting: the figure for `Cc1[nH]c(C(=O)Nc2ccc(C(N)=O)cc2NC(C)C)c(Cl)c1Cl` is 92%; for `Oc1c(CN2CCCC2)cc(COCc2ccccc2)c2cccnc12` it is 10% (active); for `CCCCCCCC/C=C\CCCCCCCCOc1ccccc1CC(=O)NCC[N+]1(C)CCCCC1` it is 80%. Still for that read-out and setting: the figure for `O=C1Nc2ccc(F)cc2/C1=C\c1nc(-c2ccccc2F)n2ccccc12` is 47.9%. Take `CN(C)Cc1ccc(C(=O)Nc2ccc3ncnc(Nc4ccc(Oc5cccc(F)c5)c(Cl)c4)c3c2)cc1`: the growth was -62.1% (active). On the same count and under the same terms, the same measure for `CCNC(=O)Oc1ccc(/C(=C(/C)Cc2ccc(OC)cc2)c2ccc(OCCN3CCCC3)cc2)cc1`: 29%; for `Cc1cscc(C)c1=S`: 59.4%; for `CC(=O)N/C(=C1/OC(C(O)C(O)C(O)CO)CN1C)[P+](c1ccccc1)(c1ccccc1)c1ccccc1` (centres undefined): 92.8%. The same measure, in the same setting: the figure for `COC(=O)c1c2c(n3ccc(C)cc13)C(=O)c1ccccc1C2=O` is 55.9%; for `COc1cc2nc(Nc3cccc(F)c3)nc(Nc3cc(C)[nH]n3)c2cc1OC` it is -66% [20 µM] (active). Same read-out and setting: the figure for `CC1=CCC[C@@H]2C1(C)CC[C@H](C)[C@@]2(C)CC1=CC(=O)C(SC(C)(C)C)=CC1=O` (some centres undefined) is -61.1% (active). With `O=C(/C=C/c1cccc(Cl)c1)c1cccc(OCCCCOc2cccc(C(=O)/C=C/c3cccc(Cl)c3)c2)c1`, the growth was 12.6%. The same measure, in the same setting: the same measure for `CCCNc1nc2ccccc2c2c(=O)c3cccc(Cl)c3sc12`: 31.2%. The same measure, in the same setting: the same measure for `COc1cccc(Nc2ccnc3[nH]c4ccc([N+](=O)[O-])cc4c23)c1`: 19.7%; for `CCOC(=O)CSc1nc2sc3c(c2c(=O)n1-c1ccc([N+](=O)[O-])cc1)CCCCC3`: 76.2%; for `COc1cccc2c(N=NC(=O)c3ccc(S(N)(=O)=O)cc3)c(O)[nH]c12`: 91.1%. Consider `Clc1nccc2c(-c3csc(-c4c[nH]c5ccccc45)n3)c[nH]c12`, for which the growth was 49.6%. On the same count and under the same terms, the figure for `COc1cc(/C=N/Nc2ccccc2F)cc(OC)c1OC` is 78.3%; for `COc1ccc2c(c1)c(-c1nc(-c3cn(C)c4ncccc34)cs1)cn2CCO` it is 12%. On to `CS(=O)(=O)Cc1cnc(C2OCCO2)s1`, for which the growth is 96.4%. Same read-out and setting: the same measure for `COc1ccc(Nc2ncc(C(N)=O)c(NCCCNC(=O)C3CCC3)n2)cc1`: 64%; for `N#C/C(=C\c1ccc(-c2ccc(Cl)cc2)o1)c1ccc(Cl)cc1`: 62.1%; for `COc1cc(C(=O)/C=C/c2c(-c3cccs3)nc3ccccn23)cc(OC)c1OC`: 7.96% (active).

Consider `Fc1ccc(CNc2c3ccccc3nc3ccccc23)cc1`, for which the growth was 7.09% (active). Same read-out and setting: the figure for `COc1cc(Nc2c3ccc(Cl)cc3nc3ccc(OC)cc23)c2ncccc2c1` is 40.3%; for `COc1cc(C2Cc3ncccc3-c3[nH]c(=O)c4cccnc4c32)cc(OC)c1OC` (centres undefined) it is 16%. On the same count and under the same terms, the figure for `CCc1ccc(CCC(=O)Nc2ncc(Cc3ccc(Cl)cc3)s2)o1` is 20%; for `N#Cc1c(-c2ccccc2)nc2c(c(-c3ccccc3)nn2-c2ccccc2)c1-c1ccc(N2CCOCC2)cc1` it is 57.6%; for `COc1ccc(NC(=O)c2ccc(C(=O)Nc3ccc(OC)cc3OC)cc2)c(OC)c1` it is 75.2%.

Consider `CCN=C1C=CC(=C(c2ccc(N(C)C)cc2)c2ccc(N(C)C)cc2)c2ccccc21`, for which the growth is -9.8% (active).
